DT40 TDP1 no CPT: qHTS for Inhibitors of human tyrosyl-DNA phosphodiesterase 1 (TDP1): qHTS in cells in absence of CPT | Potency, µM (titrated, usually from 46.2 µM), inactives show at the highest dose activity change, negative = growth inhibition, hits mostly inhibitors | 15% of 420,000 active | DT40 Tdp1-/- hTDP1 cells, no CPT, ATP luminescence, 48 h; also: nearly all actives have a fitted effect of over 55% in size
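A cellular qHTS used chicken DT40 cells lacking endogenous Tdp1 but carrying stably transfected human TDP1. Compounds were applied without camptothecin, and cell growth kinetics were judged by ATP-dependent luminescence after ≥48 hr.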
PLK1 PBD inh: blocks phosphopeptide binding to human PLK1 polo-box domain. P53350. Plk1 PBD binding of FITC phosphopeptide, fluorescence polarization. Potency, µM, for inactives: max response, negative = inhibition, most hits filed as inhibitors. 2.8% of 360,000 active; also: series mostly up to about 57 µM; nearly all actives have a fitted effect of over 65% in size
Target sequence (P53350 whole entry, looked up, the tested form may be a part): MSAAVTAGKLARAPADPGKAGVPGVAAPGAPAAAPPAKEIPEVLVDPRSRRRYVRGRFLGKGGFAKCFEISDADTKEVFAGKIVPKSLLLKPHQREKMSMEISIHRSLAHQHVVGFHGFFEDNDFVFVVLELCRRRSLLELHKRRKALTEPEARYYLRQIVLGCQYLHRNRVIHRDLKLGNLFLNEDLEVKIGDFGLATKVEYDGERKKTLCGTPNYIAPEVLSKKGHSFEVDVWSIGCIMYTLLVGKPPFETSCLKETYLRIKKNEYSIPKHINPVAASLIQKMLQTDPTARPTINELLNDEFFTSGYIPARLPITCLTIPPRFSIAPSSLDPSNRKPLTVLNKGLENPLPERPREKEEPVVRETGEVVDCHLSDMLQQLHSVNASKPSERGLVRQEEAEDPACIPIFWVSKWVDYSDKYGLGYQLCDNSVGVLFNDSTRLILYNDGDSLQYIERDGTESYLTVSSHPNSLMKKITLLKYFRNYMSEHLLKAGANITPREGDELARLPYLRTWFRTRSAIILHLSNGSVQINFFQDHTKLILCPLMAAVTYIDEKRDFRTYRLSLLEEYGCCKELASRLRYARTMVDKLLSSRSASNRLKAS
TDP1 inh: inhibitors of human tyrosyl-DNA phosphodiesterase TDP1 | recombinant TDP1, AlphaScreen DNA substrate cleavage | 0.28% of 350,000 active | Q9NUW8 | Potency, µM (doses to about 130 µM), inactives show top-dose activity change, negative = inhibition, usual class: inhibitors | AID 485290; also: nearly all actives have a fitted effect of over 40% in size
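Enzyme-compound mixtures sat 15 min at room temperature, followed by a 5 min reaction with 15 nM final substrate and 10 min with AlphaScreen beads. Recombinant human Tdp1 was used at 1 nM final.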
KAT2A inh: inhibitors of human GCN5L2 histone acetyltransferase; Q92830; GCN5L2 HAT assay, ThioGlo1 CoA-SH fluorescence; Potency, µM (top dose mostly 58.9 µM), inactives show at the top dose activity change, negative = inhibition, actives largely listed as inhibitors; 0.21% of 390,000 active; AID 504327
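Enzyme at 20nM final was mixed with library compounds for 15 min at room temperature. Peptide H3(1-25) at 75uM, acetyl-CoA at 70uM and ThioGlo1 at 50uM were then added. Plates were read immediately and after 20 min (Ex340nm/Em540nm).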
TDP1 cell CPT: DT40-hTDP1 cell growth loss with CPT | chicken DT40 Tdp1-/-;hTDP1 cells + 20 nM CPT, ATP luminescence, 48 h | Potency, µM (doses to about 46.2 µM), for inactives: top-dose activity change, negative = growth inhibition, actives largely listed as inhibitors | 12% of 420,000 active; also: nearly all actives have a fitted effect of over 55% in size
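Chicken DT40 Tdp1-/- cells stably complemented with human TDP1 were seeded at 400 cells/well in medium containing 20 nM camptothecin, exposed to pin-transferred compounds, and grown at 37 °C for at least 48 hr. Viability was read as ATP luminescence.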
VDR inh: vitamin D3 receptor (human) inhibition. P11473. VDR-SRC2-3 peptide fluorescence polarization, 2 h. Potency, µM, for the others: max response, negative = inhibition, most hits filed as inhibitors. 0.93% of 400,000 active
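FP read-out; VDR + SRC2-3 coactivator peptide; 23 nl compound by pintool; 2 h RT incubation; reagents held at 4 deg C, protected from light.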
* = called active by the depositor; ? = inconclusive; nt = not tested or not shown; [ ] = another dose, or the depositor's remark. Most compounds without a hit are left out; they make up all but 18% or so of the library. Calls follow the shape of the dose curve; as a rule, active = well fitted curve in the direction sought with a large enough effect; inconclusive = small, poorly fitted or top-dose-only effect, or another doubt; inactive = no such curve, though single readings can be large; an effect the other way counts as inactive or inconclusive. % is scaled to controls: 0 for no effect and ±100 for the full control effect; potency is read from the fitted curve at half-maximal effect.

SMILES | DT40 TDP1 no CPT | PLK1 PBD inh | TDP1 inh | KAT2A inh | TDP1 cell CPT | VDR inh
Cc1cc(C)cc(NC(=O)COc2coc(CN3CCc4ccccc43)cc2=O)c1 | ? | -8% | 1% | -16% | ? | 1%
COc1ccc(NC(=O)CSc2nc(-c3ccco3)nc3cc(=O)[nH]n23)cc1 | -14% | nt | nt | -1% | -3% | -2%
CN1CCN(S(=O)(=O)c2cccc(C(=O)N(Cc3nnc(-c4ccc(Cl)cc4)o3)C3CC3)c2)CC1 | ? | 7% | -10% | 3% | 21µM* | 14%
CCOc1ccc2ccccc2c1/C=N/NC(=O)c1ccncc1 | -22% | -6% | 3% | -6% | 3% | 0%
O=C(c1ccc(F)c(F)c1)N1CCOc2ccc(CN3CCN(Cc4ccccn4)CC3)cc2C1 | -14% | nt | nt | nt | 25%[9.04 µM] | nt
COc1ccc(S(=O)(=O)N(CC(=O)Nc2ccc(F)c(Cl)c2)c2ccc(C)cc2)cc1OC | nt | nt | 0% | -4% | nt | 19%
CCCCNC(=O)c1nn2c(C(F)(F)F)cc(-c3ccc(OC)cc3)nc2c1Br | ? | 12µM* | nt | 2% | 23µM* | -23%
CCc1sc(C(=O)NCc2ccccc2)cc1C | 13µM* | -1% | -8% | -11% | 21µM* | -4%
Cc1ccc(NC(=O)Nc2ccccc2OCc2cc(=O)n3ccccc3n2)c(Cl)c1 | -20% | nt | 5% | -8% | -8% | 6%
O=C(Nc1cccc(C(F)(F)F)c1)c1csc([C@@H]2O[C@H](CO)[C@H](O)[C@H](O)[C@H]2O)n1 | -5% | 1% | nt | nt | -5% | nt
COc1ccc(-c2noc(N3CCC(C(=O)Nc4ccc(OC)cc4OC)CC3)n2)cc1 | ? | 3% | nt | ? | ? | -20%
Cc1ccc(NC(=O)C2CCC(CNS(=O)(=O)c3csc(C(N)=O)c3)CC2)cc1Cl (centres undefined) | ? | nt | 0% | -6% | ? | 13%
CCn1cc2nc(SCc3ccc(C)cc3)n(CCc3ccccc3)c(=O)c2n1 | ? | nt | 0% | -3% | ? | 4%
O=C(Cn1nc(CNc2ccc(Cl)cc2)[n+]2c1CCCCC2)c1ccc(Br)cc1 | ? | -16% | 5% | 23% | 23µM* | -1%
CCCS(=O)(=O)NCc1c(C)ncc2c1CCN(C(=O)c1c(F)ccc(F)c1F)C2 | 0% | nt | nt | nt | 4%[9.04 µM] | nt
CCOc1ccc(CCNC(=O)CS(=O)(=O)Cc2nc(-c3ccccc3F)oc2C)cc1 | 12µM* | -5% | 1% | -9% | ? | 1%
CCOc1ccccc1NC(=O)Cn1c(=O)oc2cc(Cl)ccc21 | 4.6µM* | 1% | nt | -26% | -18% | 3%
CC(=O)NC(CC(=O)NC1CCCc2ccccc21)c1ccccc1 (centres undefined) | -17% | -7% | 2% | -1% | -9% | -7%
Cc1ccc(NC(=O)COc2ccc(N(C)C(=O)C(C)(C)C)cc2)cc1S(=O)(=O)N1CCCCC1 | 2.3µM* | 1% | 2% | -5% | 8.2µM* | 4%
O=C(Cn1cc(C(F)(F)F)ccc1=O)N/N=C/c1ccccc1O | 7.3µM* | 30µM* | 4% | -3% | 16µM* | ?
Cc1ccnc(SCC(=O)N2CCCc3ccccc32)n1 | 1% | 5% | 2% | -6% | -3% | 0%
CNCCCOc1ccc(C(C)(C)c2ccccc2)cc1 | nt | nt | -1% | -4% | nt | nt
CCOc1ccccc1CNC(=O)Cn1nc(N2CCN(c3ccccc3)CC2)ccc1=O | 21µM* | nt | -8% | -18% | 21µM* | -1%
CC1=CC(=C2C(=O)c3ccccc3C2=O)C=C(C)O1 | ? | -12% | -2% | -16% | 10µM* | -8%
CCC(=O)N1CCN(c2ccccc2NC(=O)c2ccc([N+](=O)[O-])o2)CC1 | 18µM* | -20% | 7% | 0% | 18µM* | -4%
SMILES | DT40 TDP1 no CPT | PLK1 PBD inh | TDP1 inh | KAT2A inh | TDP1 cell CPT | VDR inh
COc1ccc(NC(=O)COC(=O)Cc2cccs2)cc1Cl | 4% | 4% | nt | nt | 16% | nt
Cc1ccc(Nc2nc(Nc3ccc(C)cc3)nc(SC3=NCCS3)n2)cc1 | 18µM* | -7% | 11% | -1% | ? | 35%
CCCCCCCOc1ccc(CC(=O)NO)cc1 | 10µM* | nt | nt | nt | 10µM* | nt
CN(c1ccccc1)S(=O)(=O)c1cc(C(=O)N2CCN(c3ccccn3)CC2)ccc1Cl | 7.3µM* | -9% | 2% | -5% | 9.2µM* | 55%
Cc1cc(C)cc(N(C(=O)c2snc(C(N)=O)c2N)C(C(=O)NCC2CCCO2)c2cccs2)c1 (centres undefined) | 26µM* | -12% | 9% | -9% | 23µM* | -27%
O=[N+]([O-])c1ccc2oc(-c3ccccc3)nc2c1 | -16% | -7% | 3% | -4% | 6% | -10%
O=c1c2cc(NC(=S)NC3CCCCC3)ccc2nc2n1CCCCC2 | ? | -5% | -2% | ? | 18µM* | 10%
CCOc1ccc(N(CC(=O)NCC2CCCO2)S(=O)(=O)c2ccc(SC)cc2)cc1 (centres undefined) | -12% | -23% | 5% | -27% | 13µM* | -13%
COc1ccccc1N1CCN(c2cc(C)nc3nc(-c4ccc(Cl)cc4)nn23)CC1 | ? | nt | 5% | -9% | -19% | 17%
CC1=C(C(=O)N(C)C)CC(CC(=O)NCc2ccco2)C(=O)N1CCC1=CCCCC1 (centres undefined) | -11% | 5% | nt | nt | -2% | nt
COc1cccc(Cn2c(=O)n(-c3cccc(Cl)c3C)c(=O)c3c4c(sc32)CN(C(C)=O)CC4)c1 | ? | nt | 7% | -9% | ? | 2%
FC(F)(F)COc1cc(-c2nnc(SCc3ccccc3)n2Cc2ccco2)cc(OCC(F)(F)F)n1 | 29µM* | 5% | 0% | -6% | ? | -16%
Cc1cccc(OCC(=O)Nc2ccccc2OCc2cc(=O)n3cc(C)ccc3n2)c1 | ? | nt | 11% | -3% | 13µM* | 2%
COc1ccccc1Cc1c(-c2ccco2)nc2ccc(Cl)cn12 | 23µM* | ? | nt | nt | 16µM* | nt
CCN(CC)c1ccc(-c2nc3cnccn3c2NC2CCCC2)cc1 | ? | 3% | 8% | -11% | 21µM* | -16%
CCOC(=O)c1c(C)c(C(=O)OCC)n(C)c1C | -12% | ? | -3% | 0% | -5% | -14%
Cc1cccc(OCCCn2ccnc2)c1 | ? | -4% | 3% | -18% | 21µM* | 11%
Cn1c2ccccc2c(=O)c2ccc(NCCc3cccs3)cc21 | ? | 2% | -9% | 10µM* | ? | -10%
